Results filed as inconclusive are left out. Activity calls are given as the source filed them. Calls follow the shape of the dose curve; as a rule, active = well fitted curve in the direction sought with a large enough effect; inconclusive = small, poorly fitted or top-dose-only effect, or another doubt; inactive = no such curve, though single readings can be large; an effect the other way counts as inactive or inconclusive.

Test [1] deals with Phospholipid hydroperoxide glutathione peroxidase GPX4 (Homo sapiens) (UniProt P36969). The experiment in a line: Primary qHTS Assay for Inhibitors of Recombinant Selenoprotein Glutathione Peroxidase 4 (GPX4) (AID 1845192). Also: nearly all actives have a fitted effect of over 65% in size. Put shortly: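 GR-coupled assay: recombinant GPX4 preincubated 30 min with compound at room temperature; final 200 nM GPX4, 1 mM GSH, 0.5 mM cumene hydroperoxide, 0.5 mM NADPH, 100 nM GR, 0.01% BSA, pH 7.5 Tris. NADPH fluorescence (340/450 nm) read at 0 and 15 min.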
Phospholipid hydroperoxide glutathione peroxidase GPX4 (Homo sapiens), sequence (P36969 whole entry, looked up): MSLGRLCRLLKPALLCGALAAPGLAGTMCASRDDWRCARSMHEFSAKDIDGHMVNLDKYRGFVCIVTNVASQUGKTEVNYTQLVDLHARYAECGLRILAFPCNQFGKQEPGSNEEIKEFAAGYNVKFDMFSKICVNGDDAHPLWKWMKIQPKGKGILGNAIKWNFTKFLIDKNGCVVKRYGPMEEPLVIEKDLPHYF
Background: In qHTS, concentration-response curves come from the screen itself.

Test [2] can be described thus: Quantitative High-Throughput drug screen in 47 multiple myeloma cell lines against the NCATS MIPE library collection: FR4_PLB cell viability assay (AID 1918924; also: nearly all actives have a fitted effect of over 35% in size; also: potency is read from the fitted curve at half-maximal effect). A digest of the protocol:
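Myeloma cell lines, 500 cells per well, exposed to MIPE 4.0 library compounds for 48 h at 37C, 5% CO2. Viability from ATP by CellTiter-Glo luminescence; normalised to DMSO (100%) and media-only (0%) wells.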

A short description of test [3]: Quantitative High-Throughput drug screen in 47 multiple myeloma cell lines against the NCATS MIPE library collection: EJM_DSMZ cell viability assay (AID 1918926; also: nearly all actives have a fitted effect of over 30% in size; also: potency is read from the fitted curve at half-maximal effect). A digest of the protocol:
(§1)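 Relative luminescence from CellTiter-Glo served as the viability signal, referenced to DMSO-treated (100%) and cell-free medium (0%) controls. Treatment lasted 48 hours at 37C with 500 cells per well.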

A short description of test [4]: Quantitative High-Throughput drug screen in 47 multiple myeloma cell lines against the NCATS MIPE library collection: Delta47_JCRB cell viability assay (AID 1918925; also: nearly all actives have a fitted effect of over 45% in size; also: potency is read from the fitted curve at half-maximal effect). Put shortly:
as §1

Test [5] is described as follows: Quantitative High-Throughput drug screen in 47 multiple myeloma cell lines against the NCATS MIPE library collection: AMO1_DSMZ cell viability assay (AID 1918927; also: nearly all actives have a fitted effect of over 30% in size; also: potency is read from the fitted curve at half-maximal effect). Put shortly: as §1
A short description of test [6]: Quantitative High-Throughput drug screen in 47 multiple myeloma cell lines against the NCATS MIPE library collection: ARP1_JJKsccF8 cell viability assay (AID 1918928; also: nearly all actives have a fitted effect of over 40% in size; also: potency is read from the fitted curve at half-maximal effect). Put shortly:
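ATP readout (CellTiter-Glo), 48 h drug incubation, 37 °C/5% CO2, 500 cells per well; normalisation to DMSO (100%) and media-only (0%) controls.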

Test [7] concerns the target Luciferin 4-monooxygenase (Photinus pyralis) (UniProt P08659). The experiment in a line: Primary firefly luciferase (FLuc) qHTS assay for identification of artifact compounds. (AID 1845220). Also: nearly all actives have a fitted effect of over 60% in size. Also: potency is read from the fitted curve at half-maximal effect. A digest of the protocol: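 Enzymatic FLuc inhibition assay: compounds pre-exposed to luciferin/ATP (10 uM each) for 15 min, then purified P. pyralis enzyme at 10 nM added. Read-out: luminescence at 5 min.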

Test [8] is described as follows: Primary fluorescence-based thiol-reactive (MSTI) qHTS assay for identification of artifact compounds. (AID 1845221).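 Also: series mostly up to about 54 µM; thiol-reactive compounds lower the probe fluorescence signal; nearly all actives have a fitted effect of over 65% in size.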 Put shortly:
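In PBS pH 7.4 with 2% DMSO, each compound met 4 uM MSTI for one hour at ambient temperature, shielded from light, before fluorescence detection.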

Test [9] has as its system Nanoluciferase (engineered Oplophorus gracilirostris luciferase). The test can be described thus: Primary Nanoluciferase (NLuc) qHTS assay for identification of artifact compounds. (AID 1845222).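 Also: NLuc secreted into diluted conditioned medium of S16 cells; series mostly up to about 54 µM.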 Put shortly:
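S16 cell supernatant NLuc, 1:55; cpds qHTS; 15 min RT dark; Nano-Glo substrate 1:100, 5 min; luminescence; Hill fit of % inhibition.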

Test [10] can be described thus: Primary redox qHTS assay for identification of artifact compounds. (AID 1845223). A digest of the protocol:
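Amplex Red (25 uM) and HRP (250 mU/mL) in HBSS, with compounds for 15 min, then 250 uM DTT for 30 min, room temperature, dark. Fluorescence 525/598 nm read; normalized to DMSO and 10 uM DA3003; Hill fit.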

For the compound `CC(C(=O)O)c1ccc(-c2ccccc2)c(F)c1` (stereo not given), the Potency result in test [1] and in test [2] was “inactive” each time. For the same compound, in [3], the Potency is 13.2 µM (active).
In the case of `NS(=O)(=O)c1ccc(NC2=CC(=O)c3ccccc3C2=O)cc1`, the Potency result in [1] and in test [3] was “inactive” each time. Further, the Potency is 2.96 µM (active) in [2], 18.7 µM (active) in test [4], 0.59 µM (active) in [5] and 2.64 µM (active) in [6].
As for `COc1ccc2cccc(CCNC(C)=O)c2c1`, the Potency entry in test [1], in [2], in [4], in test [3], in test [5] and in test [6] was “inactive” throughout.
As to `CCOC(CN1C(=O)[C@](CC(=O)Nc2ccc(C)cc2)(NC(=O)Nc2ccc(C)cc2)c2ccccc21)OCC`, the Potency entry in [1] and in test [3] was “inactive” each time.
For `CON=C(C(=O)N[C@@H]1C(=O)N2C(C(=O)OCOC(=O)C(C)(C)C)=C(C=Cc3scnc3C)CS[C@H]12)c1csc(N)n1`, the Potency result in test [2], in test [4], in test [3] and in [5] was “inactive” in each case.
With `O=C(OCC#CCSc1nnc(-c2cccc3ccccc23)o1)c1cc2ccccc2s1`, the Potency result in test [2] and in test [4] was “inactive” each time. For the same compound, in test [3], the Potency is 23.5 µM (active).
As for `N#CC1(c2ccc(NC(=O)c3cccnc3NCc3ccncc3)cc2)CCCC1`, the Potency result in test [1], in [3] and in test [5] was “inactive” throughout.
In the case of `COc1ccc(Cc2nccc3cc(OC)c(OC)cc23)cc1OC`, in [2], the Potency result is “inactive”.
Take `O=C(O)C(O)Cc1ccc(O)c(O)c1` (stereo not given): the Potency entry in [1] and in [5] was “inactive” each time. For the same compound, the Potency in test [3] and in test [6] was 23.5 µM (active) each time.
In the case of `CC(C)OC(=O)C(C)(C)Oc1ccc(C(=O)c2ccc(Cl)cc2)cc1`, the Potency entry in [1] and in [5] was “inactive” each time. In addition, in [3], the Potency was 10.5 µM (active).
As to `O=C(O)[C@H]1O[C@H](Oc2cc3oc(-c4ccccc4)cc(=O)c3c(O)c2O)[C@H](O)[C@@H](O)[C@H]1O`, the Potency in test [2] was 26.4 µM (active).
For the compound `Cc1ccn(-c2ccc(-c3ncco3)cc2)c(=O)c1-c1ccc2nc(N)ncc2c1`, the Potency entry in test [7], in test [8], in test [9], in test [2], in test [3] and in [6] was “inactive” throughout. Further, in test [5], the Potency is 14.8 µM (active).
For `Cc1ccc(C(C)(O)c2nc3ccccc3s2)c(C)c1` (stereo not given), the Potency result in [1], in test [4] and in test [6] was “inactive” throughout. In addition, in test [5], the Potency was 20.9 µM (active).
With `NC(=O)c1ccc2nc(-c3ccc(Oc4ccc(Cl)cc4)cc3)[nH]c2c1`, the Potency in test [7] was 3.38 µM (active); in [2], 0.166 µM (active); in test [4] it was 0.0264 µM (active); in test [5], 1.48 µM (active). Also, the Potency entry in test [8], in test [9] and in [3] was “inactive” throughout. For the same compound, the result in test [10] was inactive.

Source of the values: PubChem BioAssay (NCATS).
